Bioassay records from PubChem BioAssay.
Compounds with a hit are over-represented: about 11% of the library has one in this group of screens.
HP1b chromo inh = HP1-beta chromodomain-methylated histone interaction inhibition. P83916. AlphaScreen HP1-beta / biotin-H3K9me3 peptide binding. Potency, µM (top dose mostly 114 µM), inactives show at the top dose activity change, negative = inhibition, most hits filed as inhibitors. 390,000 compounds, 0.56% hits. AID 540317; further: nearly all actives have a fitted effect of over 70% in size
Target sequence (P83916 whole entry, looked up): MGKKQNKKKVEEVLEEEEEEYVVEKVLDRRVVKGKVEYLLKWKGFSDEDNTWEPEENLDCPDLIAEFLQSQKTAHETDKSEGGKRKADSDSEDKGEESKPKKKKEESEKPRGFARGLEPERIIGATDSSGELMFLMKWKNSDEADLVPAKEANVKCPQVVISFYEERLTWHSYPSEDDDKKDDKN
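HP1-beta protein (50 nM final) preincubated 30 min at room temperature with biotinylated H3(1-18)K9me3 peptide (50 nM) in PBS pH 7.4, 0.01% Tween-20, then compound added for 30 min. AlphaScreen streptavidin donor/nickel chelate acceptor beads (10 ug/mL final), 30 min dark, luminescence read.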
L3MBTL1 block = L3MBTL1 (human) inhibition | Q9Y468 | AlphaScreen L3MBTL1–H3K9me1 peptide binding | Potency, µM (series often up to 57.1 µM), without a hit: top-dose activity, negative = inhibition, usual class: inhibitors | 230,000 compounds, 0.66% hits | AID 485360; further: on the % scale 0 is the no-effect control and ±100 the full control effect; nearly all actives have a fitted effect of over 60% in size
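First, the protein-peptide complex forms for 30 min at room temperature (L3MBTL1 50 nM, biotinylated H3K9me1 peptide 75 nM). Next, compounds are pin-transferred and incubated 30 min. Finally, AlphaScreen beads are added and read after 30 min.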
G9a block = G9a (human) methyltransferase inhibition; Q96KQ7; Potency, µM (titrated, usually from 102 µM), for inactives: at the highest dose activity, negative = inhibition, most hits filed as inhibitors; G9a H3K9 monomethylation, AlphaScreen, 2 h; 350,000 compounds, 8.8% hits; further: on the % scale 0 is the no-effect control and ±100 the full control effect; nearly all actives have a fitted effect of over 75% in size
Target sequence (Q96KQ7 913-1193 limits assumed): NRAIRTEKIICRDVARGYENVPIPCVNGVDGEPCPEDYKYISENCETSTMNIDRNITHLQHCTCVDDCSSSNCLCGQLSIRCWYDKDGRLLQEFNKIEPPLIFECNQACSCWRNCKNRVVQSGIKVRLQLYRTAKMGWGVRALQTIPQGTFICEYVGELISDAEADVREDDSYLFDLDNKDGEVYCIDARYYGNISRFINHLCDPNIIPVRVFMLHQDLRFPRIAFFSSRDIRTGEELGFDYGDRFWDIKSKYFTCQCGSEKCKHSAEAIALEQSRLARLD
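Using a bead-based AlphaScreen, monomethylated H3K9 product from 2 h room-temperature reactions (G9a 20 nM, peptide 500 nM, SAM 20 uM) was detected with 0.5 ug/mL rabbit anti-H3K9me1 antibody.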
BAZ2B inh = inhibitors of human BAZ2B bromodomain | Q9UIF8 | AlphaScreen BAZ2B-H3K14Ac peptide displacement | Potency, µM (series often up to 114 µM), for inactives: top-dose activity change, negative = inhibition, usual class: inhibitors | 360,000 compounds, 4.4% hits | AID 504333; further: on the % scale 0 is the no-effect control and ±100 the full control effect; nearly all actives have a fitted effect of over 60% in size
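Protein-peptide AlphaScreen: BAZ2B 50 nM, b-H3K14Ac 50 nM, 1x PBS pH 7.4 + 0.01% Tween-20. Preincubation 30 min RT; cpd 30 min RT (top 110 uM); beads 20 min RT, light-protected.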
JMJD2A Tudor = JMJD2A Tudor domain (human) inhibition; Potency, µM (highest dose often 114 µM), for inactives: at the highest dose activity change, negative = inhibition, hits mostly inhibitors; AlphaScreen JMJD2A-Tudor / H3K4me3 peptide binding; 390,000 compounds, 4.4% hits; further: on the % scale 0 is the no-effect control and ±100 the full control effect; nearly all actives have a fitted effect of over 50% in size
* hit, by the source's call; [ ] = another dose, or the depositor's remark. The call rests on the fitted dose curve; in most records, active means well fitted inhibition curve with a large enough effect; inconclusive means small, poorly fitted or top-dose-only effect; inactive means no such curve, though single readings can be large or run the other way. Potency means the concentration at half of the fitted maximal effect.

What do the screens show for `Cc1noc(NS(=O)(=O)c2ccc(N/C=C\C(=O)c3ccncc3)cc2)c1C`?
HP1b chromo inh: 28%; G9a block: 50µM*; BAZ2B inh: 1%; JMJD2A Tudor: 6%

Results for CCOC(=O)c1sc2nc3c(SCCC(=O)O)cc(C(=O)c4cc(OC)ccc4O)cn3c(=O)c2c1C ?
HP1b chromo inh: -12%; L3MBTL1 block: inconclusive; G9a block: 11µM*; BAZ2B inh: 35µM*; JMJD2A Tudor: 14µM*

Results for CN1CCC(N(C)S(=O)(=O)c2ccc(NC(=O)COc3ccc(Cl)cc3)cc2)CC1 ?
HP1b chromo inh: 20%; L3MBTL1 block: -9%; G9a block: 16%[12.7 µM]; BAZ2B inh: 0%; JMJD2A Tudor: -19%

How did O=C(Nc1nccs1)OCc1ccccc1 do in these assays?
HP1b chromo inh: 12%; JMJD2A Tudor: -10%

How did COc1ccc(C2(C)CC(C)(C)Nc3ccccc32)cc1 (stereo not given) do in these assays?
HP1b chromo inh: inconclusive; L3MBTL1 block: 2%[2.29 µM]; G9a block: -2%[0.501 µM]; BAZ2B inh: inconclusive; JMJD2A Tudor: 50µM*

Results for O=C(O)c1ccc2nc(C(F)(F)F)[nH]c2c1 ?
HP1b chromo inh: 46%; L3MBTL1 block: 2%; G9a block: -4%[59 µM]; BAZ2B inh: -7%; JMJD2A Tudor: -5%

What do the screens show for `COc1ccccc1C(=O)Nc1cc(C)ccc1NC(=O)c1ccco1`?
HP1b chromo inh: 38%; BAZ2B inh: -5%; JMJD2A Tudor: -12%

What do the screens show for `CCOC(=O)c1cnc(-c2ccccc2)nc1Oc1ccc(Cl)cc1`?
HP1b chromo inh: 24%; L3MBTL1 block: -8%; G9a block: 34%; BAZ2B inh: 4%; JMJD2A Tudor: 21%

How did CCC(C)NCCOc1ccc(C(C)(C)c2ccccc2)cc1 (stereo not given) do in these assays?
HP1b chromo inh: inconclusive; L3MBTL1 block: -8%; G9a block: 7.9µM*; BAZ2B inh: inconclusive; JMJD2A Tudor: 2.8µM*

What do the screens show for `COc1cc2c(cc1OC)C(COc1ccc(F)cc1)N(C(=O)c1cccc(F)c1)CC2` (stereo not given)?
HP1b chromo inh: 1%; G9a block: -35%[59 µM]; BAZ2B inh: -27%; JMJD2A Tudor: inconclusive

How did Cc1ccccc1CN1C(=O)c2ccccc2S(=O)c2ccc(C(=O)NCc3ccco3)cc21 (stereo not given) do in these assays?
HP1b chromo inh: 20%; G9a block: -10%[59 µM]; BAZ2B inh: inconclusive; JMJD2A Tudor: -16%

How did C/C(=N\NC(=O)c1cccc(N/N=C(\C)c2ccccc2)c1)c1ccccc1 do in these assays?
HP1b chromo inh: -6%; L3MBTL1 block: -9%; G9a block: 2.8µM*; BAZ2B inh: -24%; JMJD2A Tudor: -28%

What do the screens show for `O=C(NCCSc1c[nH]c2ccccc12)c1ccc(Br)o1`?
HP1b chromo inh: 15%; L3MBTL1 block: -12%; G9a block: 79µM*; BAZ2B inh: -10%; JMJD2A Tudor: -12%

What do the screens show for `COc1ccc(-c2nc(CS(=O)CC(=O)NCc3ccc(F)cc3)c(C)o2)cc1OC` (stereo not given)?
HP1b chromo inh: 29%; G9a block: -42%[59 µM]; BAZ2B inh: -15%; JMJD2A Tudor: -7%

How did COc1cccc(CNC(=O)CCc2c(C)nn(-c3ccc(N4CCOCC4)nn3)c2C)c1 do in these assays?
HP1b chromo inh: 39%; G9a block: 7%[59 µM]; BAZ2B inh: -32%; JMJD2A Tudor: 2%

Results for CCCn1cc2c(c1-c1ccc(C)cc1)c(=O)n(C)c(=O)n2C ?
HP1b chromo inh: 22%; L3MBTL1 block: -9%; BAZ2B inh: inconclusive; JMJD2A Tudor: -22%

How did O=C(N/N=C/c1c(O)ccc2ccccc12)c1ccc(CO)nc1 do in these assays?
HP1b chromo inh: 42%; L3MBTL1 block: 3.5µM*; G9a block: 56µM*; BAZ2B inh: 3.2µM*; JMJD2A Tudor: 56µM*

Results for O=C(CN1C(=O)C(c2ccc(F)cc2)=NC12CCCCCC2)Nc1ccccc1Cl ?
HP1b chromo inh: 95%; G9a block: 47%[59 µM]; BAZ2B inh: 46%; JMJD2A Tudor: 10%
